# Data reported in PubChem BioAssay (NCATS).
# Inconclusive results are not listed. A number with no mark means an inactive call. Calls of active or inactive are those of the source. Calls come from the whole dose curve; as a rule, active = well fitted curve in the direction sought with a large enough effect; inconclusive = small, poorly fitted or top-dose-only effect, or another doubt; inactive = no such curve, though single readings can be large; an effect the other way counts as inactive or inconclusive.
# Experiment: Identifying Small Molecule Inhibitors of Pancreatic Cancer Stem Cells (A278, Adherent) (AID 1259361);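 note: viability read after 48 h compound exposure; nearly all actives have a fitted effect of over 35% in size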;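 for viability (% of control): 100% = DMSO-treated cells and 0% = cell-free media-only wells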
# Conditions: series mostly up to 46.1 µM; viability (% of control): at the top concentration
# Outline: (§1)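 Adherent (2D) versus sphere (3D) formats; spheres generated 14 d in SCM beforehand. Compound transferred by pin tool after 4 h, 48 h incubation, CellTiter-Glo endpoint.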
SMILES,IC50 (viability decrease),viability (% of control)
Cc1oncc1C(=O)Nc1ccc(C(F)(F)F)cc1,11.8 µM (active),–
CC(C)C[C@H](NC(=O)[C@@H](O)[C@H](N)Cc1ccccc1)C(=O)O,–,98.2
COc1c(Cl)cc2c([nH]c3cnccc32)c1NC(=O)c1cccnc1C,–,90.4
CN(C)c1ccc(Nc2nc(N)n(C(=O)c3c(F)cccc3F)n2)cc1,16.6 µM (active),–
CS(=O)(=O)c1cccc(CNc2nc(Nc3ccc4c(c3)CCC(=O)N4)ncc2C(F)(F)F)c1,3.72 µM (active),–
Oc1cccc(-c2nc(N3CCOCC3)c3oc4ncccc4c3n2)c1,0.105 µM (active),–
CC(C)(Sc1ccc(CCN(CCCCC2CCCCC2)C(=O)NC2CCCCC2)cc1)C(=O)O,–,97.3
CCC(C)n1ncn(-c2ccc(N3CCN(c4ccc(OC[C@H]5CO[C@](Cn6cncn6)(c6ccc(Cl)cc6Cl)O5)cc4)CC3)cc2)c1=O (some centres undefined),5.9 µM (active),–
COCCNCCCn1c(C(=O)CF)c(-c2ccc(C)cc2)c2c(N)ncnc21,18.7 µM (active),–
Clc1ccc(Nc2nnc(Cc3ccncc3)c3ccccc23)cc1,–,86.7
CNC(=O)c1ccc(N2C(=S)N(c3ccc(C#N)c(C(F)(F)F)c3)C(=O)C2(C)C)cc1F,23.5 µM (active),–
O=C(Nc1ccc(F)c(C(F)(F)F)c1)Nc1nnc(-c2ccncc2)s1,14.8 µM (active),–
Cc1cc2c(C(C)C)c(O)c(O)c(C=O)c2c(O)c1-c1c(C)cc2c(C(C)C)c(O)c(O)c(C=O)c2c1O,26.4 µM (active),–
C[C@@H]1CN(Cc2ccc(F)cc2)[C@@H](C)CN1C(=O)c1cc2c(C(=O)C(=O)N(C)C)cn(C)c2cc1Cl,20.9 µM (active),–
CCCc1nn(C)c2c(=O)[nH]c(-c3cc(S(=O)(=O)N4CCN(C)CC4)ccc3OCC)nc12,–,100
Cn1cc(-c2ccc3nnc(C(F)(F)c4ccc5ncccc5c4)n3n2)cn1,–,106
C[C@]1(c2nc3c(C(N)=O)cccc3[nH]2)CCCN1,18.7 µM (active),–
CNCc1ccc(-c2[nH]c3cc(F)cc4c3c2CCNC4=O)cc1,20.9 µM (active),–
N#Cc1ccc(C(c2ccc(C#N)cc2)n2cncn2)cc1,–,104
COc1ccccc1[C@H](c1cccc2ccccc12)[C@@](C)(C#N)C(=O)N1CCC(c2cccc(C(F)(F)F)c2)CC1,6.62 µM (active),–
CCN(CC)CCCC(C)Nc1nc(C)cc(Nc2ccc3nc(C)cc(N)c3c2)n1 (centres undefined),–,80
Cc1ccc(-n2nc(C(C)(C)C)cc2NC(=O)Nc2ccc(OCCN3CCOCC3)c3ccccc23)cc1,18.7 µM (active),–
CCC(C)(C)C(=O)O[C@H]1C[C@@H](C)C=C2C=C[C@H](C)[C@H](CC[C@@H]3C[C@@H](O)CC(=O)O3)[C@H]21,3.17 µM (active),–
NC(=O)c1ccc(I)c([N+](=O)[O-])c1,–,103
COc1ccc(CC2=NN3C([C@@H](CCc4ccccc4)[C@@H](C)O)=NC(C)C3C(=O)N2)cc1OC (some centres undefined),23.5 µM (active),–
O=S(=O)(N=Cc1c(O)ccc2ccccc12)c1cccs1,–,94.9
COc1cc2c(cc1OC)CN(CCc1ccc(NC(=O)c3cccc4c(=O)c5cccc(OC)c5[nH]c34)cc1)CC2,10.5 µM (active),–

# Experiment: Identifying Small Molecule Inhibitors of Pancreatic Cancer Stem Cells (Panc1, Adherent) (AID 1259362); note: potency is the fitted concentration of half-maximal effect;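 for viability, % of control: compound exposure lasted 48 h before the viability read; plate controls were DMSO-treated cells for no effect and cell-free media wells for full effect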
# Conditions: Potency: viability; series mostly up to 46.1 µM; viability, % of control: at the top concentration
# Outline: as §1
SMILES,"viability, % of control [%]",Potency
Cc1c(C)c2c(c(C)c1O)CCC(C)(COc1ccc(CC3SC(=O)NC3=O)cc1)O2 (centres undefined),116,–
COc1ccc2c3n(c(=NC(=O)c4cccnc4)nc2c1OC)CCN3,–,2.35 µM (active)
CCC(C)n1ncn(-c2ccc(N3CCN(c4ccc(OC[C@H]5CO[C@](Cn6cncn6)(c6ccc(Cl)cc6Cl)O5)cc4)CC3)cc2)c1=O (some centres undefined),107,–
c1ccc(-c2nn3c(c2-c2ccnc4cc(OCCN5CCOCC5)ccc24)CCC3)nc1,105,–
Cc1cccc(-c2nn(C(=S)Nc3ccccc3)cc2-c2ccnc3ccccc23)n1,106,–
CC(C)c1onc(-c2c(Cl)cccc2Cl)c1COc1ccc(/C=C/c2cccc(C(=O)O)c2)c(Cl)c1,100,–
CCn1c(-c2nonc2N)nc2cnc(Oc3cccc(NC(=O)c4ccc(OCCN5CCOCC5)cc4)c3)cc21,93.5,–
COc1ccccc1-c1cccc(-c2c(O)c3cc(C#N)c(Cl)cc3[nH]c2=O)c1,–,1.18 µM (active)
CCOc1ccn(-c2ccc(F)cc2)c(=O)c1C(=O)Nc1ccc(Oc2ccnc(N)c2Cl)c(F)c1,–,6.62 µM (active)
CNC(=O)c1ccc(N2C(=S)N(c3ccc(C#N)c(C(F)(F)F)c3)C(=O)C2(C)C)cc1F,75.8,–
CNCc1ccc(-c2[nH]c3cc(F)cc4c3c2CCNC4=O)cc1,110,–
COc1ccccc1[C@H](c1cccc2ccccc12)[C@@](C)(C#N)C(=O)N1CCC(c2cccc(C(F)(F)F)c2)CC1,128,–
COc1ccc(CC2=NN3C([C@@H](CCc4ccccc4)[C@@H](C)O)=NC(C)C3C(=O)N2)cc1OC (some centres undefined),104,–
O=S(=O)(N=Cc1c(O)ccc2ccccc12)c1cccs1,94.4,–
COc1cc2nccc(Oc3ccc(NC(=O)NC4CC4)c(Cl)c3)c2cc1C(N)=O,81.4,–
COc1cc2c(cc1OC)CN(CCc1ccc(NC(=O)c3cccc4c(=O)c5cccc(OC)c5[nH]c34)cc1)CC2,91.7,–
CCCCCCCc1ccc(CCc2cccc(O)c2C(=O)O)cc1,104,–
